HCV NS3h FP: hepatitis C NS3 helicase inhibition, primary screen; NS3h Cy5-dT15 DNA binding, fluorescence polarization; inhibition, % at 100 µM; hit rate 1.6% among 16,000; AID 687043;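 active means inhibition above the average over every tested compound plus 3 SD, cut at about 40% in these data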
Cy5 interf NS3h: counter-screen for HCV NS3 helicase inhibitors: fluorescence interference; Cy5-dT15 DNA with NS3h; actives lie on both sides; signal over control mean, under 1 quenches; fluorescence interference ratio at 100 µM; hit rate 6% among 16,000; AID 720488;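 active means compound fluorescence over control fluorescence at most 0.8, a quencher, or at least a set upper limit, an enhancer; inactive means ratio between 0.8 and the set upper limit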
HCV NS3h conf: hepatitis C NS3 helicase inhibition, confirmation; shares compounds with HCV NS3h FP; hit rate 20% among 240; NS3h binding to Cy5-dT15 DNA, fluorescence polarization; inhibition, % at 100 µM; AID 720485;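 active means percent inhibition of 50% or more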
SSB FP counter: disrupts E. coli SSB binding to DNA in counter-screen; shares compounds with HCV NS3h FP; E. coli SSB binding Cy5-dT15, fluorescence polarization; inhibition, % at 100 µM; hit rate 40% among 240; AID 720486;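 active means inhibition of at least 50%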;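 further: displacers lower Cy5 polarization so higher inhibition means more SSB displaced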
Target sequence (P0AGE0 whole entry, looked up): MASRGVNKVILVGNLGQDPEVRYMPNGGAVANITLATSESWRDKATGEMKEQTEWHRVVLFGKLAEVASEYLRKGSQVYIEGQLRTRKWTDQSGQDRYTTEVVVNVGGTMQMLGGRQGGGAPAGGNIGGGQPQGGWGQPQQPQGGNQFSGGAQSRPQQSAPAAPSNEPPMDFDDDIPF
Cy5 SSB interf: Cy5 fluorescence interference in NS3h counter-screen | shares compounds with HCV NS3h FP | Cy5-dT15/E. coli SSB fluorescence interference; actives lie on both sides | fluorescence interference ratio at 100 µM | hit rate 8% among 240;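 active means fluorescence interference ratio at or above 1.2, signal boosting, or at or below 0.8, signal quenching; inactive means ratio between 0.8 and 1.2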;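 further: ratio of compound well signal to mean negative control signal so 1 means no effect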
Cy5 interf conf: Cy5 fluorescence interference, confirmation counter-screen; shares compounds with HCV NS3h FP; hit rate 44% among 240; Cy5-dT15 DNA/NS3h fluorescence interference counterscreen; AID 720489; fluorescence interference ratio at 100 µM, hits read low;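 active means fluorescence interference ratio at or below 0.8 quencher or at or above a set limitenhancer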;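 further: ratio of compound fluorescence to mean of negative controls so 1 means no interference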
* hit, by the source's call; . = no result given. Shown are actives, neighbours in structure and some others; about 6.8% of the full set was active somewhere.

SMILES | HCV NS3h FP | Cy5 interf NS3h | HCV NS3h conf | SSB FP counter | Cy5 SSB interf | Cy5 interf conf
CCCC1CCc2c(sc(NC(=O)/C=C\C(=O)O)c2C(N)=O)C1 (stereo not given) | 1 | 0.99 | . | . | . | .
O=C1NC(=O)N(c2ccc(Cl)cc2)C(=O)/C1=C/c1ccc(O)c(Cl)c1 | 74* | 1 | 21 | 34 | 0.97 | 0.86
Cc1ccc(N2C(=O)NC(=O)/C(=C\c3ccc(-c4ccc(C)c([N+](=O)[O-])c4)o3)C2=O)cc1 | 61* | 1.1 | 2 | 24 | 0.96 | 0.89
COc1cc(OC)cc(C(=O)O/N=C2\C(=O)N(C)c3ccccc32)c1 | 0 | 1.1 | . | . | . | .
CC1=C(C#N)c2nc(N)c(C#N)c(C)c2/C1=C/c1ccc(-c2cccc(C(=O)O)c2)o1 | 121* | 1.1 | 71* | 152* | 0.86 | 0.99
C=CCOc1c(Br)cc(/C=C2\C(=O)NC(=O)N(c3ccccc3)C2=O)cc1OC | 13 | 1.1 | . | . | . | .
CC1=C(C(=O)Nc2ccccc2C)C(c2ccccc2Br)NC(=S)N1 (stereo not given) | -6 | 0.95 | . | . | . | .
O=C(CCN1C(=O)/C(=C/c2ccc(F)cc2)SC1=S)Nc1ncc(Cc2ccc(Cl)cc2)s1 | 46* | 0.94 | 4 | 10 | 0.96 | 1
O=C(Nc1ccc(I)cc1)c1ccc(S(=O)(=O)N2CCCC2)cc1 | 8 | 0.94 | . | . | . | .
CN(C1=NC(=O)/C(=C\C=C\c2ccccc2)S1)c1ccc(O)cc1 | 52* | 0.97 | 21 | 2 | 0.93 | 0.69*
Cc1ccc(C(=O)N2CCN(c3c(Cl)cccc3[N+](=O)[O-])CC2)cc1 | 10 | 0.88 | . | . | . | .
Cc1cccc(N2C(=O)NC(=O)/C(=C\c3cc(Br)c(O)c([N+](=O)[O-])c3)C2=O)c1 | 32 | 0.99 | 32 | 62* | 0.93 | 0.75*
Cc1cc(C(=O)O)ccc1-n1c(C)ccc1C | 101* | 1.4* | 100* | 108* | 0.93 | 0.98
Cc1ccc(N2C(=O)C=CC2=O)c(Br)c1 | 76* | 1 | 62* | 7 | 0.94 | 0.96
Cc1ccc2oc(Nc3nc(C)cc(=O)[nH]3)nc2c1 | 8 | 1 | . | . | . | .
Cc1ccc(C(=O)O)cc1-n1c(C)ccc1C | 82* | 1.4* | 89* | 89* | 1 | 0.81
Cc1ccc(CC(C)CC(=O)NCCc2ccc3c(c2)OCO3)cc1 (stereo not given) | 14 | 0.98 | . | . | . | .
CCCS(=O)(=O)c1c(S(=O)(=O)CCC)c2ccccn2c1C(=O)c1ccc([N+](=O)[O-])cc1 | 13 | 1.1 | . | . | . | .
COc1nsnc1NS(=O)(=O)c1ccc(NC(=S)NC(=O)c2sc3cc(F)ccc3c2Cl)cc1 | 94* | 1 | 38 | 5 | 1 | 0.76*
Cn1c2ccc(CC(N)=O)cc2c2cc(CC(N)=O)ccc21 | 44* | 1.2 | 2 | 8 | 1.1 | 0.84
Cc1ccc(N(CC(=O)NCc2ccncc2)S(=O)(=O)c2ccccc2)cc1C | -2 | 0.93 | . | . | . | .
CN1C(=O)C(=O)N(CC(=O)NCc2ccco2)C1=O | 74* | 0.75* | 28 | 14 | 0.77* | 0.84
Cc1c(NC(=O)c2nn3c(c2Cl)NC(c2ccc(Cl)cc2)CC3C(F)(F)F)c(=O)n(-c2ccccc2)n1C (stereo not given) | 9 | 0.99 | . | . | . | .
N#C/C(=C\c1ccc(-c2ccccc2C(=O)O)o1)C(=O)Nc1ccccc1 | 10 | 1.1 | . | . | . | .
Nc1nnnn1/N=C\c1ccc(OCc2ccccc2)cc1 | -5 | 1.1 | . | . | . | .
SMILES | HCV NS3h FP | Cy5 interf NS3h | HCV NS3h conf | SSB FP counter | Cy5 SSB interf | Cy5 interf conf
N=C1S/C(=C\c2ccc(-c3cccc(C(=O)O)c3)o2)C(=O)N1c1ccc2c(c1)OCO2 | 71* | 0.81 | 20 | 107* | 0.82 | 0.92
CCN(CC)CCNC(=O)c1ccc(NC(=S)NC(=O)c2cccnc2)cc1 | 63* | 0.72* | 41 | 36 | 0.77* | 0.81
CN(C)c1ccc(/C=C/C(=O)/C=C/c2ccc(N(C)C)cc2)cc1 | 6 | 0.98 | . | . | . | .
CC(C)OC(=O)/C=C(\N)c1ccccc1 | 13 | 0.95 | . | . | . | .
COc1ccc(OC)c(N(CC(=O)NCCc2ccc(OC)c(OC)c2)S(=O)(=O)c2ccc(OC)c(OC)c2)c1 | 7 | 1 | . | . | . | .
Ic1cccc(/C=N\n2cnnc2)c1 | 0 | 1 | . | . | . | .
COc1ccc(N2C(=O)C=CC2=O)cc1 | 84* | 0.77* | 49 | 0 | 1 | 0.77*
Cc1cc([N+](=O)[O-])ccc1-c1ccc(/C=C2/C(=O)NC(=S)N(c3ccc(Cl)cc3)C2=O)o1 | 6 | 1.2 | . | . | . | .
COc1ccc(/C(N)=N\OC(=O)c2cccc(Br)c2)cc1OC | 7 | 1.1 | . | . | . | .
Cc1ccc(/C=C2/N=C(c3sc4ccccc4c3Cl)OC2=O)cc1 | -4 | 1.1 | . | . | . | .
COc1cc(OC)c(C=C2C(=O)NC(=S)NC2=O)cc1Br | 59* | 1 | 15 | 38 | 0.98 | 0.97
Cc1cc(Nc2cccc(F)c2)n2c(nc3ccccc32)c1C#N | 2 | 1 | . | . | . | .
O=C(CSc1cc(Cl)ccc1Cl)Nc1cccc([N+](=O)[O-])c1 | 9 | 0.98 | . | . | . | .
Cc1c(NC(=S)NC(NC(=O)c2ccccc2Cl)C(Cl)(Cl)Cl)c(=O)n(-c2ccccc2)n1C (stereo not given) | 8 | 0.94 | . | . | . | .
O=C(NCC1CCCO1)C(=O)Nc1ccccc1F (stereo not given) | 2 | 0.99 | . | . | . | .
Cc1ccc(-n2nc(C)c(-c3cccc([N+](=O)[O-])c3)c2C)cc1C | 4 | 0.9 | . | . | . | .
O=C1S/C(=C\c2ccc(Br)o2)C(=O)N1c1ccc(Cl)cc1 | 4 | 0.91 | . | . | . | .
O=C1Nc2ccccc2C1(O)C/C(=N\O)c1ccc(Cl)cc1 (stereo not given) | 2 | 0.98 | . | . | . | .
O=C(NCC1CCCO1)c1ccc(I)cc1 (stereo not given) | 8 | 0.9 | . | . | . | .
O=C1C=CC(=O)N1c1ccc(OC(F)F)cc1 | 46* | 0.82 | 33 | 9 | 0.94 | 0.86
CC(=O)Oc1cccc(N2C(=O)c3ccc(C(=O)c4ccc5c(c4)C(=O)N(c4cccc(OC(C)=O)c4)C5=O)cc3C2=O)c1 | 41* | 0.99 | 2 | 11 | 0.98 | 0.91
Cc1ccc(-c2ccc(OC(=O)c3ccco3)cc2)cc1 | 9 | 1 | . | . | . | .
COc1cc(C(=O)NCCC(C)C)c([N+](=O)[O-])cc1OC | 3 | 0.98 | . | . | . | .
O=C(Nc1ccc(Nc2ccccc2)cc1)c1ccccc1[N+](=O)[O-] | 11 | 0.89 | . | . | . | .
C=CCCCC(=O)Nc1ccc(-c2ccc(NC(=O)CCCC=C)cc2)cc1 | 8 | 0.94 | . | . | . | .
O=C1C=CC(=O)N1c1cccc([N+](=O)[O-])c1 | 63* | 0.9 | 66* | 9 | 0.99 | 0.92
COc1ccc(C2C(C(=O)OC(C)C)C(=O)CC(C)(O)C2C(=O)OC(C)C)cc1 (stereo not given) | 4 | 1 | . | . | . | .
CCOc1ccc(N(CC(=O)N[C@@H]2C[C@H]3CC[C@@H]2C3)S(=O)(=O)c2ccc(SC)cc2)cc1 | -5 | 0.97 | . | . | . | .
COc1ccc(N(CC(N)=O)S(=O)(=O)c2ccc(C)cc2)cc1 | 5 | 1.1 | . | . | . | .
O=C1NC(=O)N(c2ccccc2)C(=O)/C1=C\c1ccc(-c2cccc([N+](=O)[O-])c2)o1 | -4 | 0.94 | . | . | . | .

Screening results from PubChem.
